# Assay results published in PubChem BioAssay (EPA / NIEHS).
# Where a structure was tested more than once in an assay, its records may differ in their call. Active and inactive are the calls of the source. Rule for the calls: active = hit-call score of the fitted dose curve at least 0.9, where 1 is the maximum; inactive = score below 0.9.
# Tests used:
# [1] = read-out: Macrophage colony-stimulating factor (MCSF), CSF1 (gene 1435); experiment: BSK_hDFCGF_MCSF: BioMAP Diversity Plus: hDFCGF Assay for Macrophage colony-stimulating factor (MCSF) Biomarker Activity (AID 2283060); conditions: primary human foreskin fibroblasts; actives raise or lower the signal
# In short: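 M-CSF levels read by ELISA at 24 h post-dosing in human skin fibroblasts. Parallel cultures stained with SRB assessed cytotoxicity at the same time point; response fitted in both directions against the DMSO baseline.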
# [2] = BSK_hDFCGF_SRB: Viability Assessment in the BioMAP Diversity Plus: hDFCGF Assay (AID 2283061); conditions: primary human foreskin fibroblasts;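 note: cells exposed to compound for 24 h before the read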
# In short: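 Viability was read as total protein: after 10% TCA fixation, wells were stained with 0.1% sulforhodamine B and read at 560 nm. Primary human foreskin fibroblasts were dosed for 24 h, with bidirectional fitting versus DMSO.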
# [3] = read-out: TIMP metallopeptidase inhibitor 1 (TIMP1), TIMP1 (gene 7076); experiment: BSK_hDFCGF_TIMP1: BioMAP Diversity Plus: hDFCGF Assay for TIMP metallopeptidase inhibitor 1 (TIMP1) Biomarker Activity (AID 2283062); conditions: primary human foreskin fibroblasts; actives raise or lower the signal
# In short: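 TIMP-1 measured by ELISA 24 h after chemical dosing of primary human skin fibroblasts, with gain or loss fitted relative to DMSO. Parallel SRB staining (560 nm) monitored overt cytotoxicity.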
# [4] = read-out: Monokine induced gamma interferon (MIG), CXCL9 (gene 4283); experiment: BSK_hDFCGF_MIG: BioMAP Diversity Plus: hDFCGF Assay for Monokine induced gamma interferon (MIG) Biomarker Activity (AID 2283063); conditions: primary human foreskin fibroblasts; actives raise or lower the signal
# In short: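 Human primary foreskin fibroblasts in the hDFCGF system, exposed to test chemical for 24 h; MIG measured by ELISA. Bidirectional curve fitting against DMSO negative control as activity baseline.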
# [5] = read-out: Matrix Metallopeptidase 1 (MMP1), MMP1 (gene 4312); experiment: BSK_hDFCGF_MMP1: BioMAP Diversity Plus: hDFCGF Assay for Matrix Metallopeptidase 1 (MMP1) Biomarker Activity (AID 2283064); conditions: primary human foreskin fibroblasts; actives raise or lower the signal
# In short: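 ELISA read-out of MMP1 from human foreskin fibroblasts (primary skin cells), 24 h post-dose. Gain or loss of signal was fitted bidirectionally versus DMSO negative control; cytotoxicity was checked by SRB in parallel cultures.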
# [6] = read-out: Vascular cell adhesion molecule 1 (VCAM1), VCAM1 (gene 7412); experiment: BSK_hDFCGF_VCAM1: BioMAP Diversity Plus: hDFCGF Assay for Vascular cell adhesion molecule 1 (VCAM1) Biomarker Activity (AID 2283065); conditions: primary human foreskin fibroblasts; actives raise or lower the signal
# In short: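 ELISA readout of VCAM-1 on human dermal fibroblast primary cultures, 24 h after chemical exposure. Gain or loss of signal fitted in both directions against DMSO baseline.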
# [7] = read-out: Plasminogen activator inhibitor-1 (PAI1), SERPINE1 (gene 5054); experiment: BSK_hDFCGF_PAI1: BioMAP Diversity Plus: hDFCGF Assay for Plasminogen activator inhibitor-1 (PAI1) Biomarker Activity (AID 2283066); conditions: primary human foreskin fibroblasts; actives raise or lower the signal
# In short: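 PAI-1 levels in human dermal foreskin fibroblasts were quantified by ELISA 24 h after dosing, with gain or loss analysed against DMSO. Overt cytotoxicity was checked by sulforhodamine B total-protein staining in parallel cultures.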
# [8] = read-out: Intercellular Adhesion Molecule 1 (ICAM1), ICAM1 (gene 3383); experiment: BSK_KF3CT_ICAM1: BioMAP Diversity Plus: KF3CT Assay for Intercellular Adhesion Molecule 1 (ICAM1) Biomarker Activity (AID 2283067); conditions: primary human keratinocytes with fibroblasts; actives raise or lower the signal
# In short: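 Cell-surface ICAM-1 was measured by ELISA 24 h after dosing primary human skin keratinocytes co-cultured with fibroblasts. Parallel SRB staining tracked overt cytotoxicity. Gain or loss of signal was fitted relative to DMSO.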
# [9] = BSK_KF3CT_SRB: Viability Assessment in the BioMAP Diversity Plus: KF3CT Assay (AID 2283069); conditions: primary human keratinocytes with fibroblasts;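 note: read 24 h after compound addition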
# In short: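 SRB read-out at 560 nm (0.1% stain, TCA-fixed cells) gauges overt cytotoxicity in a human skin keratinocyte–fibroblast co-culture 24 h post-dosing. Signal change was fitted bidirectionally relative to DMSO control.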
# [10] = read-out: Interleukin-1 alpha (IL1a), IL1A (gene 3552); experiment: BSK_KF3CT_IL1a: BioMAP Diversity Plus: KF3CT Assay for Interleukin-1 alpha (IL1a) Biomarker Activity (AID 2283070); conditions: primary human keratinocytes with fibroblasts; actives raise or lower the signal
# In short: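 Primary skin co-culture (keratinocytes, foreskin fibroblasts), 24 h exposure; ELISA for IL-1a; bidirectional curve fit vs DMSO.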
# [11] = read-out: TIMP metallopeptidase inhibitor 2 (TIMP2), TIMP2 (gene 7077); experiment: BSK_KF3CT_TIMP2: BioMAP Diversity Plus: KF3CT Assay for TIMP metallopeptidase inhibitor 2 (TIMP2) Biomarker Activity (AID 2283071); conditions: primary human keratinocytes with fibroblasts; actives raise or lower the signal
# In short: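 TIMP-2 measured by ELISA at 24 h in human keratinocyte/fibroblast primary co-cultures exposed to chemicals. Both increases and decreases were fitted against DMSO. Parallel cultures were stained with SRB for total protein as an overt-cytotoxicity check.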
# [12] = read-out: C-C motif chemokine 2 (Homo sapiens) (UniProt P13500); experiment: BSK_KF3CT_MCP1: BioMAP Diversity Plus: KF3CT Assay for Monocyte Chemoattractant Protein 1 (MCP1/CCL2) Biomarker Activity (AID 2283073); conditions: primary human keratinocytes with fibroblasts; actives raise or lower the signal
# In short: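 ELISA read-out of MCP-1, 24 h post-dose, in primary human skin keratinocytes co-cultured with fibroblasts. Parallel SRB staining monitors cytotoxicity; changes fitted both directions relative to DMSO.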
# [13] = read-out: Matrix Metallopeptidase 9 (MMP9), MMP9 (gene 4318); experiment: BSK_KF3CT_MMP9: BioMAP Diversity Plus: KF3CT Assay for Matrix Metallopeptidase 9 (MMP9) Biomarker Activity (AID 2283074); conditions: primary human keratinocytes with fibroblasts; actives raise or lower the signal
# In short: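 ELISA read-out of MMP-9 at 24 h post-dosing in a co-culture of human skin keratinocytes and foreskin fibroblasts. Gain or loss of signal was fitted in both directions against DMSO.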
# [14] = read-out: urokinase plasminogen activator (uPA), PLAU (gene 5328); experiment: BSK_KF3CT_uPA: BioMAP Diversity Plus: KF3CT Assay for urokinase plasminogen activator (uPA) Biomarker Activity (AID 2283075); conditions: primary human keratinocytes with fibroblasts; actives raise or lower the signal
# In short: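 Skin co-culture (keratinocytes + foreskin fibroblasts), human primary; 24 h post-dose; uPA by ELISA; gain/loss fit vs DMSO baseline.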
# CD40, CD40 (gene 958) = experiment: BSK_LPS_CD40: BioMAP Diversity Plus: LPS Assay for CD40 Biomarker Activity (AID 2283076); conditions: primary human HUVEC with PBMC; actives raise or lower the signal
# In short: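 In the LPS system of human endothelial cells with peripheral blood mononuclear cells, CD40 levels were read by ELISA 24 h post-treatment. Signal changes in either direction were fitted against the DMSO baseline, with parallel SRB protein staining.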
# [15] = read-out: E-selectin (Homo sapiens) (UniProt P16581); experiment: BSK_LPS_Eselectin: BioMAP Diversity Plus: LPS Assay for Eselectin Biomarker Activity (AID 2283077); conditions: primary human HUVEC with PBMC; actives raise or lower the signal
# In short: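 E-selectin ELISA on LPS-stimulated endothelial cell/PBMC co-cultures, read 24 h post-treatment; gains and losses fitted against DMSO. Parallel SRB staining (0.1% SRB after 10% TCA fixation, 560 nm) flags overt cytotoxicity.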
# [16] = BSK_LPS_SRB: Viability Assessment in the BioMAP Diversity Plus: LPS Assay (AID 2283079); conditions: primary human HUVEC with PBMC;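 note: total protein by sulforhodamine B absorbance as a cytotoxicity measure; measured one day after compound addition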
# In short: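 SRB viability endpoint: cells fixed with 10% TCA, stained with 0.1% SRB, read at 560 nm, 24 h post-dose. HUVEC/PBMC co-culture; signal change in either direction scored relative to DMSO.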
# [17] = read-out: Interleukin-8 (IL8), CXCL8 (gene 3576); experiment: BSK_LPS_IL8: BioMAP Diversity Plus: LPS Assay for Interleukin-8 (IL8) Biomarker Activity (AID 2283078); conditions: primary human HUVEC with PBMC; actives raise or lower the signal
# In short: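 ELISA read-out of IL-8 after 24 h chemical treatment of LPS-activated endothelial/PBMC human primary co-cultures. Changes either up or down relative to DMSO; overt cytotoxicity checked by sulforhodamine B staining in parallel wells.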
# Sequence of E-selectin (Homo sapiens) (P16581 whole entry, looked up): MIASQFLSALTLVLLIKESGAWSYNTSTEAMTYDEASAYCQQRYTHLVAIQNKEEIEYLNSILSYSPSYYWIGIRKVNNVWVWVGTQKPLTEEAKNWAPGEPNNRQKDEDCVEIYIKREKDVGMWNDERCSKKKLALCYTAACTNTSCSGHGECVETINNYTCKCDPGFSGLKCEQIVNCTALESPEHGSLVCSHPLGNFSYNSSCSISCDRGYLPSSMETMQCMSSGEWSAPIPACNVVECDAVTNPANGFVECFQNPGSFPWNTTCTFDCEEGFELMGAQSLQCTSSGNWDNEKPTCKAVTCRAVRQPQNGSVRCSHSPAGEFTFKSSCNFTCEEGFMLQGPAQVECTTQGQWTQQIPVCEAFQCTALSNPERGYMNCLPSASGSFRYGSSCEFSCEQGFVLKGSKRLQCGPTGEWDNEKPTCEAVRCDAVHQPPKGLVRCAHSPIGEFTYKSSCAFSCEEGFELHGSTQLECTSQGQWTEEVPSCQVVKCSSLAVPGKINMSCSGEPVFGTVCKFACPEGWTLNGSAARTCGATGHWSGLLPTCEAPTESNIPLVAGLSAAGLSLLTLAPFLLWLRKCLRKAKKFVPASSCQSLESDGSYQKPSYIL
Structure (SMILES),outcome [1],AC50 [2],outcome [2],outcome [3],outcome [4],outcome [5],outcome [6],outcome [7],outcome [8],outcome [9],outcome [10],outcome [11],outcome [12],outcome [13],outcome [14],"outcome (CD40, CD40 (gene 958))",outcome [15],outcome [16],AC50 [7],outcome [17]
FC1CC(F)(F)C(F)(F)C1(F)F (centres undefined),inactive,21.1 µM (active),inactive,inactive,inactive,inactive,inactive,inactive,inactive,inactive,inactive,inactive,inactive,inactive,inactive,inactive,inactive,inactive,–,–
OCC(F)(F)C(F)(F)C(F)(F)C(F)F,inactive,–,inactive,inactive,inactive,inactive,inactive,inactive,inactive,inactive,–,inactive,inactive,inactive,inactive,inactive,inactive,inactive,1.98 µM (active),–
COC(=O)CCC(F)(F)C(F)(F)C(F)(F)C(F)(F)F,inactive,30 µM (active),inactive,inactive,inactive,inactive,inactive,inactive,inactive,inactive,inactive,inactive,inactive,inactive,inactive,inactive,inactive,inactive,–,inactive
